The values below come from PubChem BioAssay AID1530 (NMMLSC, 2009).

The structures appear in SMILES notation. About 1,000 (0.34%) of roughly 290,000 compounds were called active. The entries come from a sample that favours actives as a whole. Unmarked numbers belong to inactive results. Rule as the data show it: active = percent response above about 24% (passing the limit was not always enough); inactive = the rest.

In the experiment the test system is MEKK2 (MAP3K2) mutant PB1 domain binding to MEK5, human. The experiment is described as follows: MEK5 binding signal on mutant MEKK2 PB1, primary screen, biochemical, multiplex bead flow cytometry, Alexa488-MEK5 (AID 1530). The settings on record: at 10 µM, hits give high values.
With `c1ccc2c(CSCc3nc4ccccc4[nH]3)cccc2c1`, the percent response is 1%. In the case of `CCn1c(CNC(=O)c2cc(OC)c(OC)c(OC)c2)cc2cc(C)ccc21` it was -6%; in that of `CN(C)CC(O)COc1ccc(C(C)(C)c2ccc(OCC(O)CN(C)C)cc2)cc1` (centres undefined), 33% (active); in that of `O=c1c2c3c(sc2n(CCN2CCCC2)c(=O)n1Cc1ccccc1)CCCCC3`, 1%. On to `Cc1cccc(NC(=O)Cc2ccc(Br)cc2)n1`, for which the percent response is 4%. `CCN1CCN(c2ccc(S(=O)(=O)N3CCCCC3)cc2NC(=O)Cc2c(Cl)cccc2Cl)CC1`: the percent response is 24% (active). In the case of `Cc1ccc(NC(=O)CSCC(=O)N2CCOCC2)cc1` it was 3%; in that of `COc1ccc(NC(=O)C2=CC(c3ccc(OC)c(OC)c3)=NS(=O)(=O)N2C)cc1`, -4%; in that of `CC1CCN(C(=O)CCc2nnc3ccc(NCc4ccco4)nn23)CC1`, 0%. In the case of `COC(=O)c1ccc(CNC(=O)C2CCC(=O)N(Cc3cccc(F)c3)C2)cc1` (centres undefined) it was 4%; in that of `CCCn1c(=N)n(CC(=O)c2ccc(Cl)c(Cl)c2)c2ccccc21`, 29% (active).

In the case of `O=C(Nc1cccnc1)c1cc(Cl)ccc1Cl`, the percent response was 28% (active).

Turning to `CCn1cc(CN2CCC(C(=O)Nc3cccc(-c4cccc(Cl)c4)c3)CC2)cn1`, the percent response is 21%.

On to `Cc1ccc([N+](=O)[O-])c(OCCCNCC(C)O)c1` (centres undefined), for which the percent response is 7%. With `COc1cccc2sc(N(CCCN(C)C)C(=O)C(c3ccccc3)c3ccccc3)nc12`, the percent response was 22%. In the case of `Cc1ccc(N(CC(=O)NC2CCCCC2)C(=O)CCCC(=O)Nc2ccccn2)c(C)c1` it was 1%. Under `CCCc1nnc(SCC(=O)N2C(C)CCCC2C)n1CC` (centres undefined) stands 1490% (active); under `O=S(=O)(NC1CCCCC1N1CCC(O)CC1)c1ccc(Cl)cc1` (centres undefined), 2%.

Consider `CC(=O)c1ccc(S(=O)(=O)N2CCC3(CC2)OCCO3)cc1`, for which the percent response was -1%. In the case of `Cc1c(CCOC(=O)c2cc([N+](=O)[O-])ccc2Cl)sc[n+]1CCCCS(=O)(=O)[O-]` it was -1%; in that of `Cc1cccc(S(=O)(=O)N2CN(CC3CCCO3)c3nc4ccccc4nc32)c1` (centres undefined), 1%. Under `O=C(Nc1nc2ccc([N+](=O)[O-])cc2s1)c1ccc(S(=O)(=O)N2CCCc3ccccc32)cc1` stands -5%; under `Cn1c(=NC(=O)CSCC(=O)N2CCCCC2)sc2ccccc21`, 28% (active); under `COc1ccc(C=C(C#N)C#N)c(CSc2ccccn2)c1`, 11%. With `CCn1c(=N)n(CC(=O)c2cccc(OC)c2)c2ccccc21`, the percent response is -9%. Consider `Cc1ccc2c(C)c(C(=O)N3CCN(c4ccncc4)CC3)oc2c1C`, for which the percent response is 30% (active). For the molecule `CCOC(=O)N1CCN(C(=O)C2CCN(S(=O)(=O)c3cc(Cl)ccc3OCC)CC2)CC1`, the percent response is 5%. Under `CNc1nc2c(C)cccn2c(=O)c1C=Nc1ccc(OC)cc1` stands 0%; under `Cc1noc(C)c1C(=O)NCCc1ccc(S(N)(=O)=O)cc1`, 2%; under `CCOc1ccc(N(CC)S(=O)(=O)c2cccc3nsnc23)cc1`, 2%. For the molecule `Cc1ccc(C(=O)NCCN2CCOCC2)cc1C`, the percent response was -1%. For the molecule `CC1=C(C)CC(C(=O)NNC(=O)c2ccccc2O)C(C(=O)O)C1` (centres undefined), the percent response is 16%. Under `O=C(Nc1ccc(Cl)cn1)c1ccc2c(c1)OCCO2` stands -5%. In the case of `OCCNc1nc(Nc2ccc(Cl)c(Cl)c2)nc2ccccc12` it was 31% (active); in that of `O=C(c1ccco1)N1CCN(Cc2cccc(C(F)(F)F)c2)CC1`, 5%; in that of `CCOc1ccc(Br)cc1CSC(=N)N`, -1%. As for `COc1cccc2sc(N(CCCN(C)C)C(=O)CCS(=O)(=O)c3ccccc3)nc12`, the percent response is 6%. `Nc1nonc1-n1nnc(C(=O)N/N=C/c2cc(Br)ccc2O)c1CSC1=NCCS1`: the percent response is 8%. In the case of `O=C(CCCN1C(=O)/C(=C\c2ccco2)SC1=S)Nc1cccc2ccccc12`, the percent response was -3%. As for `Clc1ccc2nc(CSc3ccccc3)cn2c1`, the percent response was 2%. On to `Cc1c(NC(=O)c2cc(-c3ccc(Br)cc3)on2)c(=O)n(-c2ccccc2)n1C`, for which the percent response was 4%.

As for `CCOC(=O)N1CCN(Cc2nnc(-c3ccccc3Cl)o2)CC1`, the percent response was 8%.

Take `CC(=O)Nc1cccc(NC(=O)CSc2nccn2Cc2ccc(F)cc2)c1`: the percent response was -1%. Turning to `CCCNC(=O)COc1coc(CN2CCN(Cc3ccccc3)CC2)cc1=O`, the percent response is 10%. Turning to `COc1cc(NC(=O)CSc2nnc3ccc(-c4ccncc4)nn23)cc(OC)c1`, the percent response is 0%. In the case of `CC1COc2ccccc2N1C(=O)c1ccc(F)cc1` (centres undefined) it was 1%; in that of `Cc1ccc(NC(=S)N(CCN2CCCCC2)Cc2ccco2)cc1C`, -3%; in that of `Cc1ccc(NC(=O)C/C(N)=N/O)cc1Cl`, 1%.

Turning to `COc1cc(CNCc2ccc(OC)c3ccccc23)cc(OC)c1OC`, the percent response is 6%. Take `CN(C)CCCNC(=O)c1cc(C(=O)Cc2ccc(Cl)cc2)c[nH]1`: the percent response is 27% (active).

As to `CN(C(=O)CN1C(=O)CCSc2ccc(S(=O)(=O)N3CCCC3)cc21)c1ccccc1`, the percent response was 1%. Under `COc1ccc(C2NC(=O)C(=O)/C2=C(\O)c2ccc(Cl)cc2)cc1OC` (centres undefined) stands 5%; under `CC(C)(c1ccccc1)c1ccc(OCCN)cc1`, 0%; under `CCn1cc(CN2CCC(C(=O)Nc3cccc(-c4cccc(Cl)c4)c3)CC2)c(C)n1`, 35% (active). Regarding `COc1ccc(CCN2C(=O)C(C)=C(C)C2=O)cc1OC`, the percent response is 1%. Under `O=[N+]([O-])c1ccc2nc(-c3ccccn3)[nH]c2c1` stands -17%; under `Cc1cccn2c(=O)c(/C=C3\SC(=S)N(CC(C)C)C3=O)c(NCCCOC(C)C)nc12`, 97% (active).

As to `Nc1ccc2nn(-c3ccc(Cl)cc3)nc2c1`, the percent response is -4%. Turning to `CCOc1ccc(C(=O)NCCCN2CCCC2=O)cc1`, the percent response is 8%. For the molecule `CNC(C)C#Cc1ccc2sc3cc(OC)c(OC)cc3c(=O)c2c1` (centres undefined), the percent response was 13%. On to `Cc1ccc(C)c(OCCC(=O)OCC(=O)N2CCN(c3ccccc3)CC2)c1`, for which the percent response is -5%.

For the molecule `COCCCNC(=S)N1CCN(c2nc(-c3cccc(OC)c3)cs2)CC1`, the percent response was -4%.

In the case of `Cc1ccc(CNC(=O)c2ccc3c(c2)S(=O)(=O)c2ccccc2C3=O)cc1`, the percent response is 6%.

Turning to `Cc1cc2oc(=O)cc(CN3CCN(S(=O)(=O)c4cccs4)CC3)c2cc1C(C)C`, the percent response is 0%. Consider `Cc1ccc(S(=O)(=O)NC(=O)N2CCCC(C)(C)C2)cc1`, for which the percent response is 24% (active).

On to `O=C(Nc1cccnc1)c1ccc(Cl)cc1[N+](=O)[O-]`, for which the percent response was 2%. Under `Cn1c(=NC(=O)c2cnccn2)sc2ccccc21` stands 10%; under `OC(CNCC1CCCO1)Cn1c2ccc(Br)cc2c2cc(Br)ccc21` (centres undefined), 40% (active). Turning to `CN(C)CCCN(C(=O)c1ccc(S(=O)(=O)N2CCCCCC2)cc1)c1nc2ccc(Br)cc2s1`, the percent response is 61% (active).

With `O=C(NNS(=O)(=O)c1ccc([N+](=O)[O-])cc1)C1CCCCC1`, the percent response is 7%.

Regarding `COCCNC(=O)/C(C#N)=C/c1cccc(OCc2ccccc2)c1`, the percent response was 2%. `C/C=C/C(=O)OCc1csc(CC(=O)Nc2ccccc2C)n1`: the percent response was -6%. As for `Cc1[nH]n(C(N)=S)c(=O)c1N=Nc1ccc(Cl)cc1Cl`, the percent response is 2%. Under `CN1CCN(/N=C/c2ccc(C#N)cc2)CC1` stands 134% (active); under `CC(=O)Nc1ccc(Nc2c3ccccc3nc3ccccc23)cc1`, 3%. In the case of `CN1CCN(CCCNC(=O)c2ccc(/C=C3\Oc4ccccc4N(Cc4ccc(Cl)cc4)C3=O)cc2)CC1` it was 48% (active); in that of `O=C(NCCc1ccc(Cl)cc1)C1CC(=O)N(C2CCCCC2)C1` (centres undefined), -5%; in that of `CN1CCN(c2ccc(S(=O)(=O)N3CCCCC3)cc2NC(=O)Cc2ccccc2F)CC1`, 0%. Under `COC(=O)Cn1c(=NC(=O)CSCC(=O)Nc2cc(C)on2)sc2ccccc21` stands 8%; under `Cc1cccc(NC(=O)Nc2cccc(Oc3c(F)c(F)c(F)c(F)c3F)c2)c1`, 56% (active); under `COc1ccc(-n2nc(C(=O)NCC(=O)N3CCCCCC3)c3ccccc3c2=O)cc1Cl`, 6%.

In the case of `CC1CCCC(C)N1C(=O)CSc1nnnn1C1CCCC1` (centres undefined), the percent response was -3%. For `Nc1nc(Nc2ccccc2)nc(NCCO)c1[N+](=O)[O-]`, the percent response was -1%.

Regarding `COc1cc2c(cc1OC)C(C)N(S(=O)(=O)c1cnc(Cl)c(Cl)c1)CC2` (centres undefined), the percent response was 10%. Turning to `CN(C)c1nc(Nc2ccc(Cl)c(Cl)c2)nc(N(C)C)n1`, the percent response was 0%. Turning to `CCOc1ccc2nc(N(CCCN(C)C)C(=O)c3ccc(C(=O)c4ccccc4)cc3)sc2c1`, the percent response was 19%. As to `CC1Sc2ccc(S(=O)(=O)CCC(=O)NCc3ccccc3Cl)cc2NC1=O` (centres undefined), the percent response was 11%. For `O=C(NC1CCCC1)C1CC(=O)N(c2ccc(F)cc2)C1` (centres undefined), the percent response was 0%. In the case of `Cn1c(Nc2cccc(Cl)c2)nc2ccccc21` it was 4%.
